High-throughput results as filed in PubChem BioAssay.
Compounds with a hit are over-represented: about 21% of the library has one in this group of screens.
Pf growth 48h: P. falciparum growth inhibition at 48 hours (one generation). P. falciparum luciferase growth in erythrocytes, 48 h. Potency, µM (top dose mostly 28.7 µM), for inactives: at the highest dose activity change, negative = inhibition, usual class: inhibitors. actives 5.9% (n = 310,000). AID 504832; further: potency means the concentration at half of the fitted maximal effect; on the % scale 0 is the no-effect control and ±100 the full control effect
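Cell-based growth assay: transgenic P. falciparum expressing firefly luciferase, cultured in red cells within RPMI 1640 containing 0.5% w/v Albumax, 24 mM bicarbonate and gentamycin. A drop in luciferase activity indicates inhibition.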
Sm TGR inh: inhibitors of Schistosoma mansoni thioredoxin glutathione reductase; Potency, µM (top dose mostly 114 µM), for the others: at the highest dose activity change, negative = inhibition, hits mostly inhibitors; purified TGR, DTNB reduction, TNB absorbance 405 nm; AID 485364; Q962Y6; actives 3% (n = 360,000); further: potency means the concentration at half of the fitted maximal effect; on the % scale 0 is the no-effect control and ±100 the full control effect; nearly all actives have a fitted effect of over 60% in size
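First, TGR (20 nM dispensed) and NADPH were mixed with compound. Second, a 15 min room-temperature incubation followed. Third, further NADPH and then DTNB were added to start the reaction. Finally, TNB absorbance was monitored kinetically.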
NS1 function inh: inhibitors of influenza NS1 protein function; Potency, µM (top dose mostly 46.1 µM), for the others: top-dose activity, positive = more growth; actives 0.4% (n = 270,000); calls by dose curve; further: potency means the concentration at half of the fitted maximal effect; actives are rising curves; nearly all actives have a fitted effect of over 50% in size
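Recovery from NS1-induced slow growth read by OD600 in budding yeast switched to galactose assay medium (pH 6.0, -URA) at 1:100 dilution. Compound 23 nl per well; the matching strain lacking NS1 serves as control.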
Pf growth 96h: P. falciparum growth inhibition at 96 hour, primary screen for plastid delayed-death inhibitors; actives 6.9% (n = 320,000); P. falciparum luciferase reporter growth, 96 h; AID 504834; Potency, µM (series often up to 28.7 µM), for inactives: top-dose activity change, negative = inhibition, actives largely listed as inhibitors; further: potency means the concentration at half of the fitted maximal effect; on the % scale 0 is the no-effect control and ±100 the full control effect
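Two parasite generations (96 h, 37 C, 5% CO2) of compound exposure in infected erythrocytes (0.05% parasitemia, 2% hematocrit). Luciferase-reporter P. falciparum; decreased luminescence indicates inhibited growth, aimed at apicoplast-acting delayed death.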
Shiga toxin inh: inhibitors of Shiga toxin in Vero cells; Vero cells, Shiga toxin protein synthesis inhibition reporter; inhibition, % at 38.7 µM; actives 9.2% (n = 290,000); in the data active means inhibition mostly above about 28%, no sharp cut-off; inactive means mostly below about 43%; further: 0% is about no effect
Cycloheximide cs: affects cycloheximide protein synthesis inhibition readout, counter-screen; cell reporter, cycloheximide protein synthesis inhibition counterscreen; max response, %; actives 12% (n = 300,000); AID 2314; in the data active means max response mostly above about 13%, no sharp cut-off; inactive means mostly below about 14%; further: read at 38.3 µM for the half of the compounds with a filed dose; 0% is about no effect
* marks the source's active call; other numbers are inactive results; ? = inconclusive; nt = not tested or not shown; + = active, no number; [ ] = another dose, or the depositor's remark. Unless noted, the call rests on the fitted dose curve; in most records, active means well fitted curve in the direction sought with a large enough effect; inconclusive means small, poorly fitted or top-dose-only effect, or another doubt; inactive means no such curve, though single readings can be large; an effect the other way counts as inactive or inconclusive.

SMILES | Pf growth 48h | Sm TGR inh | NS1 function inh | Pf growth 96h | Shiga toxin inh | Cycloheximide cs
CCCCCCn1c(N(CC)CC)nc2c1c(=O)[nH]c(=O)n2C | -29.9% | 0.0% | -12.9% | 1.85µM* | -25.9 | -2.2
COC(=O)CSc1nnc(-c2cccc(O)c2)o1 | nt | 4.9% | nt | nt | nt | nt
O=[N+]([O-])c1ccc(C[n+]2cccc3c4ccccc4ccc32)cc1 | 13.9% | 7.2% | nt | 16.9% | 10.3 | -5.9
Cc1ccc(NC(=O)c2cccc(S(=O)(=O)N(C)c3ccccc3)c2)cc1S(=O)(=O)N1CCOCC1 | ? | 1.1% | ? | 11.7µM* | -4.8 | 1.9
CCCS(=O)(=O)c1nnnn1-c1cccc(OC)c1 | ? | 5.62µM* | -90.5% | -1.5% | 2.0 | -1.2
C=CCOCC(O)Cn1c(N2CCCC2)nc2c1c(=O)[nH]c(=O)n2C (stereo unspecified) | 5.2% | -1.6% | 11.5% | 6.57µM* | -2.4 | -2.5
Cc1c(C(=O)N(Cc2ccco2)Cc2cccs2)oc2ccccc12 | -10.2% | 0.2% | nt | 18.7% | nt | nt
COc1ccc(NC(=O)COc2ccc3c(c2)OCO3)cc1 | -10.8% | -2.5% | 0.3% | 23.1% | 32.3 | 7.7
CC1=C(C(N)=O)C(c2cccs2)n2nc(-c3cccc(Cl)c3)nc2N1 (stereo unspecified) | 7.3% | 1.3% | 0.4% | 1.1% | 3.2 | -2.0
COc1cccc(N2C(=O)C3ON(c4ccccc4)C(c4cccs4)C3C2=O)c1 (stereo unspecified) | nt | -35.0% | -2.3% | 5.1% | 13.2 | -1.4
CCOc1ccc(NC(=O)c2ccco2)c([N+](=O)[O-])c1 | 199.6% | -21.7% | -1.9% | 0.586µM* | 39.9* | 66.4*
Cn1c2ccccc2c2n[nH]c(=O)nc21 | 7.7% | -2.3% | nt | ? | 0.5 | -2.3
O=C(Nc1ncccc1O)c1c(O)c2ccccc2[nH]c1=O | 6.8% | 15.0% | -34.9% | 0.0% | 6.6 | -2.6
O=C(Nc1ccc(Cl)cc1)ON=C1CCCC1 | 11.7µM* | 9.4% | -42.7% | ? | 56.3* | 40.3*
CN(C)CCN(C(=O)c1ccc(S(=O)(=O)N2CCc3ccccc32)cc1)c1nc2ccc(F)cc2s1 | 27.6% | -21.4% | 13.4% | 30.3% | 79.3* | 15.6
Cc1nn(-c2ccccc2)c(Cl)c1/C=N/NC(=O)OC(C)(C)C | -2.5% | -10.0% | -3.6% | ? | 71.1* | 37.7*
N#Cc1ccccc1CSc1nc2ncc(Br)cc2[nH]1 | -9.8% | -27.3% | -3.0% | 9.0% | 15.3 | 0.4
CCOC(=O)c1ccc(NC(=O)CSc2nccn2-c2cc(C)cc(C)c2)cc1 | nt | 5.7% | nt | nt | nt | nt
Cc1ccc(C)c(-n2[nH]c3c4c(ccc3c2=O)C(=O)c2ccccc2C4=O)c1 | 9.5% | 3.8% | 11.3% | -2.7% | -11.8 | 0.5
COc1cccc(Nc2nc3ccccc3n3cnnc23)c1 | nt | 35.2% | -8.6% | ? | 65.6 | 14.5*
COc1cc(CN(C(=O)COc2ccc(Cl)cc2)c2ccccn2)cc(OC)c1OC | nt | 1.4% | nt | nt | nt | nt
Cc1cccc(-c2nc3ccccc3c(=O)[nH]2)c1 | -9.8%[0.00184 µM] | 20.5% | 2.7% | 12.5% | 73.2* | 23.5*
Cc1ccc(OC(=O)c2cccc(S(=O)(=O)N3CCCC3)c2)c(-n2nc3ccccc3n2)c1 | 231.4% | -1.6% | ? | -42.7% | + | 68.9*
Cn1cnnc1Sc1ccc(C(=O)NCCC(c2ccccc2)c2ccccc2)cc1[N+](=O)[O-] | 8.28µM* | -0.2% | ? | ? | 16.6 | 0.2
Cc1[nH]c2ccccc2c1/C=N/NC(=O)c1cccc(F)c1 | 20.3% | -0.1% | 1.1% | ? | 62.0* | 25.6*
CN(Cc1ccc(F)cc1)C(=O)c1cc(COc2ccc(F)cc2F)on1 | -32.4% | -0.6% | -3.3% | ? | -10.6 | -2.5
CCC(=O)NC(=S)Nc1ccc(N2CCOCC2)cc1 | 81.3% | -0.3% | 8.4% | 36.7% | 95.8* | 27.6*
